# Laboratory results taken from PubChem BioAssay AID1117319 (Southern Research Institute, 2015).
# Screen size: about 260,000 compounds; about 1,500 (0.58%) were called active. Roughly 5% stayed inconclusive and do not appear here.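 How the source made its calls: active means inhibition above a set limit at one or more doses, reproduced on every date tested; inconclusive means results disagree between test dates, or hit never tested in dose response; inactive means the rest.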 A selection follows. Potency and affinity values are given separately.
# Molecular target: Virion infectivity factor (Human immunodeficiency virus type 1 group M subtype B (isolate BH10)) + Virion infectivity factor (Human immunodeficiency virus type 1 group M subtype B (isolate BRU/LAI)) + Virion infectivity factor (Human immunodeficiency virus type 1 group M subtype B (isolate PCV12)) + Virion infectivity factor (Human immunodeficiency virus type 1 group M subtype B (isolate HXB2)) + DNA dC->dU-editing enzyme APOBEC-3G (Homo sapiens) (UniProt P69720+P69721+P69722+P69723+Q9HC16)
# Experiment: inhibitors of Vif binding to APOBEC3G peptide, primary screen, biochemical, TR-FRET, GST-Vif 1-94, biotin-A3G peptide, dose response retest (AID 1117319);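 further: Vif residues 1-94 fused to GST binding biotinylated APOBEC3G peptide 110-148; 0% = full assay without inhibitor and 100% = GST in place of GST-Vif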
# Details: active compounds read high
row,Structure (SMILES),inhibition
1,CC1CCN(S(=O)(=O)c2ccc(S(=O)(=O)NCC3COCCO3)cc2)CC1 (stereo unspecified),8.23% (inactive)
2,CCNS(=O)(=O)c1ccc(CCC(=O)O)cc1,-1.11% (inactive)
3,CCN(CC)S(=O)(=O)c1ccc(N2CC(C(=O)NCCC3=CCCCC3)CC2=O)cc1 (stereo unspecified),-3.38% (inactive)
4,CC(=O)Nc1ccc(S(=O)(=O)N2CCN(c3ccccn3)CC2)cc1,25% (inactive)
5,Cc1ccc(S(=O)(=O)N2CCN(Cc3ccccn3)CC2)cc1,0.21% (inactive)
6,O=C(O)/C(=C\c1cn(-c2ccccc2)nc1-c1cccnc1)NC(=O)c1ccccc1,-1.44% (inactive)
7,Cc1cccc(OCc2n[nH]c(=S)n2-c2ccccc2)c1,1.89% (inactive)
8,Cc1ccc(OCc2n[nH]c(=S)n2-c2ccccc2)cc1C,-3.72% (inactive)
9,O=C(CN1CCN(C(=O)c2ccccc2)CC1)Nc1cc(S(=O)(=O)N2CCCC2)ccc1Cl,-24.1% (inactive)
10,COC(=O)C1=C(C)NC(C)=C(C(=O)OC)C1C(=O)OCc1nc2cc(C(=O)OC)ccc2c(=O)[nH]1,-5.82% (inactive)
11,Cc1ccc(-c2nc(N)n(S(=O)(=O)c3ccc(C)cc3)n2)cc1,0.67% (inactive)
12,O=C(C1CC=CCC1)N1CCN(S(=O)(=O)c2ccc(F)cc2)CC1 (stereo unspecified),-4.47% (inactive)
13,CC(C)C1Nc2ccc(S(N)(=O)=O)cc2C2C=CCC21 (stereo unspecified),30.5% (inactive)
14,CC(OC(=O)c1n[nH]c2ccccc12)C(=O)NC1CCCCC1C (stereo unspecified),1.37% (inactive)
15,CCOC(=O)N1CCN(c2ccc(Cl)cc2)CC1,-2.77% (inactive)
16,CCOC(=O)N1CCN(c2ccc([N+](=O)[O-])cc2)CC1,0.75% (inactive)
17,CCc1ccccc1NC(=S)N(CCCN(C)C)Cc1cc2cc3c(cc2[nH]c1=O)OCO3,-0.74% (inactive)
18,Clc1ccc(Oc2nc(N3CCOCC3)nc(N3CCOCC3)n2)c(C2CCCCC2)c1,-3.78% (inactive)
19,O=C(O)c1cccc2c1-c1c(cccc1[N+](=O)[O-])C2,-2.94% (inactive)
20,O=C(O)c1ccc(N2C(=O)CSC2c2cccc([N+](=O)[O-])c2)cc1 (stereo unspecified),-1.67% (inactive)
21,O=C(O)C1CCC(NSc2ccccc2[N+](=O)[O-])CC1 (stereo unspecified),-7.35% (inactive)

row,Structure (SMILES),inhibition
1,O=C(NC1CC1)c1ccc2c(c1)C1C3CCC(C3)C1C(c1ccccc1)N2 (stereo unspecified),3.47% (inactive)
2,CCN(CC(=O)Nc1ccc(NC(C)=O)cc1)C(=O)c1ccc(N2CCC(C)CC2)c([N+](=O)[O-])c1,3.59% (inactive)
3,CCN(C(=O)c1ccc(Cl)c([N+](=O)[O-])c1)c1ccccc1,3.48% (inactive)
4,CC(C)Cc1cc(C(=O)Nc2cc(C(F)(F)F)ccc2Cl)no1,14.1% (inactive)
5,C=Cc1ccc(CSc2cc(C)nc3nc(C)nn23)cc1,-4.49% (inactive)
6,Cc1ccc(CNc2ccc3c(c2)ncn3C(C)C)cc1,15.2% (inactive)
7,CC(C)(C)c1ccc(C(=O)C2CCCN(C(=O)CN3CCCC3=O)C2)cc1 (stereo unspecified),-3.41% (inactive)
8,Cc1ccc(NC(=O)CCCN2C(=O)C(c3ccccc3)Oc3cccnc32)c(C)c1 (stereo unspecified),-3% (inactive)
9,COc1ccc(C(=O)N/C(=C\c2ccco2)C(=O)OCc2ccco2)cc1,19.9% (inactive)
10,CCCCOc1ccc(C(=O)N/C(=C\c2ccc(OC)cc2)C(=O)OCc2ccco2)cc1,-1.87% (inactive)
11,COc1ccc2c(c1)NC(C)(C)C=C2C,32.2% (inactive)
12,COc1cc(NCCCCCCCN)c2ncccc2c1,3.69% (inactive)
13,COc1cc(NC(C)CCCNC(C)C)c2ncccc2c1OC (stereo unspecified),3.4% (inactive)
14,COC(=O)c1cc(NC(=O)COC(=O)CCc2c[nH]c3ccccc23)cc(C(=O)OC)c1,2.64% (inactive)
15,O=C1N=C(N2CCOCC2)S/C1=C/c1ccc(-c2ccccc2Cl)o1,7.88% (inactive)
16,CC(=O)N1CC(=O)N(Cc2ccccc2)/C(=C/c2ccccc2)C1=O,7.17% (inactive)
17,O=C1CC(/C=C/c2ccccc2)=Nc2ccccc2N1,4.19% (inactive)
18,O=C1CC(/C=C/c2ccncc2)=Nc2ccccc2N1,3.89% (inactive)
19,CC1=C([N+](=O)[O-])C(c2ccc(Cl)cc2)NC(=O)N1C (stereo unspecified),6.98% (inactive)
20,FC(F)(F)c1ccc(N2CCN(Cc3ccc4c(c3)OCO4)CC2)nc1,-10.1% (inactive)
21,CCOC(=O)C1=C(N)OC2=C(C(=O)CC(C)(C)C2)C1c1ccoc1 (stereo unspecified),-2.95% (inactive)

row,Structure (SMILES),inhibition
1,CC(C)NC(=O)COc1ccc(Cl)cc1Cl,-3.29% (inactive)
2,C/C(=C\C(=O)c1ccc(Br)cc1)Nc1cccc(Cl)c1,-2.57% (inactive)
3,Cc1ccc(C(=O)/C=C/Nc2cccc(O)c2)cc1,1.59% (inactive)
4,O=C(Cc1ccccc1)NNC1CC(=O)N(c2ccc(Cl)cc2)C1=O (stereo unspecified),8.41% (inactive)
5,Cc1ccnc(SCc2cc(=O)c(OC(=O)c3ccccc3)co2)n1,6.36% (inactive)
6,CCN(CC)c1ccc(C(=S)NCc2ccccc2)cc1,7.25% (inactive)
7,CCN(CC)c1ccc(NC(=O)Nc2ccccc2)cc1,5.11% (inactive)
8,COc1ccccc1NC(=O)C(C)N1C(=O)C2CCCCC2C1=O (stereo unspecified),9.66% (inactive)
9,COc1ccc(CCNC(=S)Nc2cc(C)ccc2C)cc1,2.7% (inactive)
10,Cn1cccc1/C=C1\SC(=Nc2ccc(O)cc2)NC1=O,-0.29% (inactive)
11,COC(=O)/C=C1\SC(=Nc2ccc(OC)cc2)NC1=O,-0.91% (inactive)
12,COc1ccc(N=C2NC(=O)/C(=C/C=C/c3ccccc3)S2)cc1,-3.43% (inactive)
13,O=C1NC(=Nc2ccc3ccccc3c2)S/C1=C/c1ccco1,-0.8% (inactive)
14,COc1ccc2c(c1OC)C(=O)OC2CC(=O)c1ccc2c(c1)OCO2 (stereo unspecified),-2.78% (inactive)
15,CCOC(=O)CSc1ccc2nnc(-c3ccncc3)n2n1,3.55% (inactive)
16,Cc1ccc(NC(=O)C2CCC2)cc1S(=O)(=O)N1CCCCCC1,0.74% (inactive)
17,O=S(=O)(NCC(c1cccnc1)N1CCOCC1)c1ccc(Cl)cc1 (stereo unspecified),1.91% (inactive)
18,CC(C)c1ccccc1NC(=O)Cn1c(/C=C/c2ccccc2)nc2ccccc21,2.28% (inactive)
19,Cc1cc(N/N=C/c2ccc(N(C)C)cc2)nc(NCc2ccccc2)n1,7.69% (inactive)
